# Screening results (PubChem)
# SSB-PriA inh: inhibitors of Klebsiella pneumoniae PriA binding to SSB C-terminal tail | AlphaScreen SSBct-PriA binding, biotinylated peptide | inhibition, % at 33 µM | hit rate 0.6% among 430,000; in the data active = inhibition mostly above about 37%, no sharp cut-off; inactive = mostly below about 20%;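 also: plate controls were negative control peptide for no effect and reference peptide for full effect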
# TcdB GH inh: TcdB glycohydrolase inhibition. inhibition, % at 9.99 µM. hit rate 0.24% among 350,000. TcdB glycohydrolase enzymatic assay, plate reader. AID 652162. P18177; in the data active = inhibition above about 10%
# PrPC TRFRET: cell surface PrPC inhibition, primary TR-FRET screen; TR-FRET read-out; inhibition, % at 13.8 µM; hit rate 0.43% among 370,000; in the data active = inhibition above about 24%; also: 0% = median of the test wells and 100% = reference compound wells
# VHR inh abs: inhibitors of human VHR1 phosphatase (DUSP3). P51452. recombinant VHR phosphatase, pNPP absorbance. inhibition, % at 13.3 µM. hit rate 0.52% among 290,000. AID 1654; in the data active = inhibition above about 50%
# Vc quorum ag-1: inducers of Vibrio cholerae quorum light production without autoinducers; V. cholerae BH1578 lux reporter, luminescence, 6 h; activation, % at 18.7 µM; hit rate 0.16% among 350,000; in the data active = activation mostly above about 9.7%, no sharp cut-off
# CCHFV vOTU inh: blocks the CCHF virus ovarian tumor domain protease; inhibition, % at 11.5 µM; hit rate 0.55% among 370,000; CCHFV vOTU protease, Pep-AMC fluorescence; in the data active = inhibition above about 30%; also: 0% = vehicle wells with enzyme and 100% = no enzyme wells
# Vc quorum ag-2: induces V. cholerae light production without autoinducers | shares compounds with Vc quorum ag-1 | V. cholerae BH1578 lux reporter, luminescence, 6 h | activation, % at 50 µM | 620 tested, under 10 active | AID 602243; call rule not given here
# * = called active by the depositor; i = inactive; x = not tested or not shown; + = active, no number. Most compounds without a hit are left out; they make up all but 1.5% or so of the library.
SMILES,SSB-PriA inh,TcdB GH inh,PrPC TRFRET,VHR inh abs,Vc quorum ag-1,CCHFV vOTU inh,Vc quorum ag-2
CN1CCN(Cc2ccc(Sc3ccc(Cl)cc3)c([N+](=O)[O-])c2)CC1,7.3,0.4,-18.8,7.8,-0.3,0.1,x
Cc1ccc(S(=O)(=O)Nc2ccccc2F)cc1C(=O)NCCCN1CCCC1=O,-5.1,x,-1.3,29.2,14.3,-6.7,0.0
COc1ccc2c(c1OC)C(=O)N(Cc1ccn[nH]1)C2=O,-12.0,x,x,x,x,x,x
O=C(NCCNC(=O)c1cccc(Cl)c1)c1ccc(NC(=O)c2ccc(F)cc2)cc1,-13.0,x,x,x,x,x,x
O=C(c1ccc(N2CCOCC2)nc1)N1CCOCC1,-5.3,0.8,3.2,-7.7,1.9,3.5,x
COc1coc(C(=O)N2CCN(c3cc(C)ccc3C)CC2)cc1=O,-9.0,x,x,x,x,x,x
O=S(=O)(NCC#CCN1CCc2ccccc2C1)c1cccnc1,-3.0,x,x,x,x,x,x
Cc1noc(C)c1S(=O)(=O)N1CCCC(C(=O)NCCC2=CCCCC2)C1 (centres undefined),-23.1,x,-4.5,14.3,20.0*,7.7,1.5
Cc1ccc(NN=Cc2c(O)n(-c3ccccc3)c(=O)[nH]c2=O)cc1,-0.3,x,x,x,x,x,x
Nc1nonc1-n1nnc(C(=O)NN=Cc2cccc(Cl)c2)c1CN1CCCCCC1,-2.0,x,x,x,x,x,x
O=C(Cn1cnc(-c2nc(-c3cccs3)cs2)c1)Nc1ccc(F)c(Cl)c1,3.0,x,x,x,x,x,x
Cc1nc(=O)c(-c2ccccc2)c(C)n1CCCCCC(=O)O,2.7,x,3.7,7.8,16.7*,1.1,0.5
COc1ccc(CNC(=O)CSc2nc3c(oc4ccccc43)c(=O)n2CC2CCCO2)cc1 (centres undefined),-0.5,1.1,-4.2,x,14.3,5.4,0.0
Cc1ccc(-n2nnnc2SCC(=O)NCC2CCCO2)cc1C (centres undefined),-12.3,-0.9,3.2,x,12.5,-7.8,-100.6
CCCCNC(=O)Nc1cc(C)on1,-8.7,x,-0.5,-4.1,14.3,-2.2,-0.2
O=C(CCc1nc(-c2ccccc2)no1)N1CCCC1,-6.0,x,-1.7,4.4,312.7*,1.3,565.4
CC12CCC(C(=NO)C1=NO)C2(C)C (centres undefined),1.9,0.8,-3.8,x,-1.0,5.9,x
Cc1noc(C)c1S(=O)(=O)Nc1ccc2c(c1)C(=O)N([C@H](C)CO)C[C@H](C)[C@@H](CN(C)Cc1ccc(C(=O)O)cc1)O2,8.6,-0.7,-0.6,x,19.8,6.0,0.0
Cc1c(C(=O)c2ccc(F)cc2F)c2ccccn2c1CCc1ccccn1,x,2.7,-10.8,x,12.5,23.7,0.4
CCCn1nnnc1NCc1cc(Br)ccc1OC,-13.1,1.7,11.3,-31.2,0.1,8.6,x
O=C(CN1C(=O)COc2ccccc21)c1ccc(Cl)cc1,-15.8,x,8.6,25.3,16.7*,-1.0,0.5
Cc1ccccc1-n1ccnc1SCC(=O)NCC1CCCO1 (centres undefined),-11.0,-0.4,2.0,3.6,15.4*,-7.8,0.4
Cn1c2ccccc2c2nnc(SCc3nnc(-c4ccccc4)o3)nc21,x,x,x,34.9,x,x,x
CCCOC(=O)c1ccc(NC(=O)CCC(=O)OCC)cc1,0.5,x,3.4,-10.8,12.5,-3.9,0.3
CCOC(=O)/C=c1/s/c(=C/c2ccc3cc(OC)ccc3c2)c(=O)n1CC(=O)NCC1CCCO1 (centres undefined),-10.2,11.8*,-1.5,x,i,6.5,x
SMILES,SSB-PriA inh,TcdB GH inh,PrPC TRFRET,VHR inh abs,Vc quorum ag-1,CCHFV vOTU inh,Vc quorum ag-2
O=c1cc(-c2ccc(O)cc2)oc2cc(O)cc(O)c12,-7.2,0.6,-5.8,x,-0.4,8.2,x
Cc1ccc(S(=O)(=O)NCCC(=O)OCC(=O)N(Cc2ccccc2)C(C)(C)C)cc1C,-12.9,0.9,-7.8,x,12.5,-1.4,0.2
CCOC(=O)C(=O)NNc1ccc(C)cc1,6.0,x,15.9,-4.6,-0.7,10.5,x
CS(=O)(=O)N1CCN=C1SCc1cccc(C(F)(F)F)c1,-22.0,x,x,x,x,x,x
CSc1ccc2nc(NC(=O)/C=C/c3cccs3)sc2c1,-8.0,x,x,x,x,x,x
CCCNC(=O)COC(=O)/C=C/c1ccc(C)o1,1.3,1.0,-6.5,14.5,+,11.8,i
CCCC(=O)NC1CCCc2c1cnn2-c1ccc(C)c(C)c1 (centres undefined),-13.9,-0.2,-0.5,6.5,23.3,-11.0,-0.2
CC(C)Oc1ccc(OCCCN2CCCCCC2)cc1,14.5,x,1.6,18.8,14.3,-5.6,0.0
O=C(c1cc(-c2cccs2)nn1-c1ccccc1)N1CCN(S(=O)(=O)c2ccccc2)CC1,1.2,2.0,-6.7,x,14.3,-5.7,0.0
O=C(CCNC(=O)c1ccc(Cl)cc1)NCC(c1ccco1)N1CCCCC1 (centres undefined),-7.0,1.7,-2.7,x,14.3,5.7,0.1
COc1ccc(OCC(=O)Nc2ccccc2OC)cc1,6.7,-0.2,10.4,-0.9,28.6*,11.4,175.4
COc1ccc(OC(=O)C(C)N2C(=O)c3ccccc3C2=O)cc1 (centres undefined),-10.2,0.8,8.7,1.7,-0.7,-3.0,x
COc1ccc(-n2nnnc2CNC(=O)c2cc(Br)ccc2Cl)cc1,-13.0,x,x,x,x,x,x
Cc1ccc2c(Cl)cc(Cl)c(OCC(=O)O)c2n1,-12.5,-0.1,-5.9,56.2*,i,1.3,x
O=C(Nc1cccc(Cl)c1)Nc1ccc(Cl)cn1,-13.8,x,-3.6,0.0,32.1*,-1.8,-0.6
Cn1c(Cc2cccs2)nnc1SCC(=O)Nc1ccccc1F,-2.8,0.5,-4.6,x,-2.6,-2.9,x
CCCCN(Cc1nc2ccccc2c(=O)[nH]1)C(=O)CN1C(=O)NC2(CCCCC2)C1=O,-8.5,-0.2,-7.3,x,109.9*,-3.3,4.0
COC(=O)Cn1nc(-c2ccccc2)c2ccccc21,-14.7,x,5.2,-5.3,12.5,-15.9,0.0
CCCCCn1nc(C(=O)N(CC(C)C)c2c(N)n(CCCC)c(=O)[nH]c2=O)c2ccccc2c1=O,2.2,0.4,2.0,x,9.3,10.8,0.0
O=C(c1csc(Nc2ccccc2)n1)N1CCN(c2cccc(Cl)c2)CC1,10.0,x,x,x,x,x,x
Cc1ccc(Nc2nc(C(=O)Nc3nccs3)cs2)c(C)c1,2.0,x,x,x,x,x,x
c1ccc(CCc2ccncc2)cc1,-6.4,-0.2,-3.5,-12.0,-0.2,-9.4,x
O=C(CNC(=O)c1ccncc1)Nc1ccc(F)c(F)c1,-2.7,-0.3,1.3,0.3,12.5,7.4,-0.2
OCCn1c(SC2CCCCC2)nc2ccccc21,-10.4,x,8.6,8.5,16.7*,8.7,-0.4
O=S(=O)(c1ccc(Br)s1)N1CC(c2nc(-c3cccc(Cl)c3)no2)C1,-7.0,x,x,x,x,x,x
